The text below walks through data of PubChem BioAssay (NCI).

Compounds without any hit were thinned out: in the full panel of roughly 83,000, 20% have a hit.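 The endpoint reported here, percent growth, reads 100 for growth as untreated, 0 for no net growth and -100 for all cells dead.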 Values without a mark were called inactive. The source made the active and inactive calls. Rule for the calls: active = growth percent below 10; inactive = the rest.

Test in all cases: NCI-60 one-dose screen, 48 h (100 = growth as untreated, 0 = no growth, -100 = all killed)
Common to all, as to settings: 10 µM unless noted

For assay [1], the system named is NCI-H23 lung.
Assay [2] has as its system NCI-H226 lung.
The test system of assay [3] is HOP-62 NSCLC.
Assay [4] has as its system NCI-H460 lung.
The subject of assay [5] is HOP-92 NSCLC.
Assay [6] relates to NCI-H522 lung.
Assay [7] concerns A549/ATCC NSCLC.
Assay [8] deals with 786-0 renal.
The test system of assay [9] is COLO 205 colon.
In assay [10] the test system is NCI-H322M lung.

For the compound `CCC(C)N(c1ccc(Cl)cc1)c1nc(-c2ccc(Br)cc2)cs1` (stereo not given), the growth in assay [1] is 88.6%; in [2] it was 93.1%; in assay [3] it was 90.9%; in assay [4] it was 98%; in [5], 94.4%; in assay [6] it was 89.2%. Further, the growth in assay [7] is 95.6%; in [8], 96%; in assay [9], 112%.

For the compound `CCOP(=O)(OCC)c1nc(-c2ccccc2)oc1NCc1cccnc1`, the growth was 102% in assay [1]; 104% in assay [2]; 100% in assay [3]; 107% in assay [4]; 114% in assay [5]; 92.8% in [6]. The growth is 104% in assay [7], 104% in [8] and 117% in [9].

`CCCCNC(=O)Oc1ccc(/C(=C(/CC)Cc2ccccc2)c2ccc(OCCN3CCCCCC3)cc2)cc1`: the growth is 57.4% in [1]; 83.4% in assay [2]; 74.8% in [3]; -59.8% (active) in assay [4]; 36% in assay [5]; 30.4% in assay [6]. Also, the growth in assay [7] was 39.5%; in assay [8] it was 36.6%.

For `COC(C(=O)[C@@H](O)[C@@H](C)O)[C@@H]1Cc2cc3cc(O[C@H]4C[C@@H](O[C@H]5C[C@@H](O)[C@H](O)C(C)O5)[C@H](O)C(C)O4)c(C)c(O)c3c(O)c2C(=O)[C@H]1O[C@H]1C[C@@H](O[C@H]2C[C@@H](O[C@H]3C[C@@H](O)[C@H](OC)C(C)O3)[C@@H](O)C(C)O2)[C@H](O)C(C)O1` (stereo not given in full), the growth in assay [1] is -30.6% (active); in [2], 7.45% (active); in assay [3], -6.87% (active); in [4], 9.27% (active); in assay [5], -2.22% (active); in assay [6] it was -26.8% (active). Further, the figures for the growth in assay [7], in [8] and in assay [9] were 3.24% (active), 4.65% (active) and -44.4% (active), respectively.

`Oc1c(Cl)cc(Cl)c2ccc(Cn3cc(-c4ccc(C(F)(F)F)cc4)nn3)nc12`: the growth is 83% in assay [1]; 84.2% in [2]; 99.5% in assay [3]; 98.8% in [4]; 40.5% in assay [5]; -30.1% (active) in assay [6]. Further, the growth was 96.1% in assay [7], 95.1% in assay [8] and 83% in [9].

With `COc1ccc2cc(C(=O)c3coc4ccc(O)cc34)ccc2c1`, the growth in assay [1] is 96%; in assay [2], 104%; in assay [3] it was 94.9%; in assay [4], 105%; in [5] it was 95.4%; in assay [6], 72.9%. Also, the values for the growth in assay [7], in assay [8] and in assay [9] were 92.8%, 94.1% and 101%, respectively.

As to `CCN(CC)CCNC(=O)c1cn2ncnc(Oc3ccc(NC(=O)Nc4ccc(Cl)c(C(F)(F)F)c4)c(F)c3)c2c1C`, the growth in [1] is -37.4% (active); in assay [2], 73.9%; in [3] it was 36.5%; in assay [4], -67% (active); in [5], 22.1%; in assay [6], -52.3% (active). In addition, the values for the growth in assay [7], in [8] and in [9] were 4.56% (active), -86.1% (active) and -59.5% (active), respectively.

`COC(=O)c1n[nH]c2ccc3nc(-c4cn[nH]c4C(F)(F)F)c4c(c3c12)CCCC4`: the growth in assay [1] is 56%; in assay [2], 51.6%; in [3], 46.9%; in assay [4], 29.3%; in assay [5], 30.9%; in assay [6] it was 23.6%. Also, the growth in assay [7] is 39%; in assay [8], 35.5%; in assay [9] it was 3.9% (active).

In the case of `CC1=C(Nc2ccc(N3CCN(C)CC3)cc2)C(=O)c2cncnc2C1=O`, the growth in assay [1] was 72.6%; in [10], 101%; in [3] it was 107%; in assay [4], 25.2%; in assay [5] it was -28.6% (active); in assay [6], 84.9%. Besides, the values for the growth in assay [7], in assay [8] and in [9] were 92.6%, 107% and 124%, respectively.
